Among the test systems are HCT-15 colon; HT29 colon; SNB-75 CNS; SNB-19 CNS; U251 CNS; PC-3 prostate; SK-MEL-5 melanoma; UACC-62 melanoma; LOX IMVI melanoma; SK-MEL-28 melanoma; SK-MEL-2 melanoma; EKVX NSCLC; SN12C renal; UO-31 renal; TK-10 renal; ACHN renal; CAKI-1 renal; A498 renal; CCRF-CEM leukemia; MOLT-4 leukemia.
What all share (experiment): NCI-60 one-dose screen, 48 h (100 = growth as untreated, 0 = no growth, -100 = all killed)
Common to all, as to conditions: 10 µM unless noted

Compounds without any hit were thinned out: in the full panel of roughly 83,000, 20% have a hit.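 Single-concentration screen, 48 h exposure, 96-well plates. Endpoint: percent growth. Below 10 = active.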 A number with no mark means an inactive call. Active and inactive are the calls of the source.

As for `Oc1c(Br)cc(Br)c2ccc(Cn3cc(-c4ccccc4C(F)(F)F)nn3)nc12`, the growth in the experiment on HCT-15 colon is 62.7%; in the experiment on HT29 colon it was 107%; in the experiment on SNB-75 CNS it was 80.8%; with SNB-19 CNS it was 94.3%; in the experiment with U251 CNS, 106%; with PC-3 prostate, 104%. Also, the growth in the experiment with SK-MEL-5 melanoma was 103%; with UACC-62 melanoma, 95.5%; with LOX IMVI melanoma, 77.2%; in the experiment on SK-MEL-28 melanoma it was 96.9%; with SK-MEL-2 melanoma, 101%; in the experiment with EKVX NSCLC, 95.5%. For the same compound, the growth is 96.9% with SN12C renal; 78.7% in the experiment on UO-31 renal; 134% in the experiment on TK-10 renal; 61.8% with ACHN renal; 55% in the experiment with CAKI-1 renal; 106% in the experiment on A498 renal. Besides, the results for the growth in the experiment with CCRF-CEM leukemia and with MOLT-4 leukemia were 28.7% and 6.89% (active), respectively.

With `CCN(CC)CCCCCNc1cc(OC(=O)c2ccc(Cl)cc2)cc2cccnc12`, the growth is 97.7% in the experiment with HCT-15 colon; 87.6% in the experiment on HT29 colon; 89.5% in the experiment on SNB-75 CNS; 103% in the experiment on SNB-19 CNS; 105% in the experiment with U251 CNS; 88.8% in the experiment on PC-3 prostate. Further, the growth was 105% in the experiment with SK-MEL-5 melanoma; 98% with UACC-62 melanoma; 106% in the experiment with LOX IMVI melanoma; 116% in the experiment on SK-MEL-28 melanoma; 103% with SK-MEL-2 melanoma; 104% with EKVX NSCLC. The growth with SN12C renal is 96.8%; in the experiment with UO-31 renal, 94.7%; in the experiment on TK-10 renal, 106%; in the experiment on ACHN renal it was 106%; with CAKI-1 renal, 106%; with A498 renal it was 95.6%. The figures for the growth in the experiment with CCRF-CEM leukemia and in the experiment on MOLT-4 leukemia were 108% and 72.6%, respectively.

`COc1ccc(C/C(C)=C(\c2ccc(Cl)cc2)c2ccc(OCCN3CCCCC3)cc2)cc1`: the growth was 84.3% with HCT-15 colon; 81.2% in the experiment with HT29 colon; 89.3% in the experiment with SNB-75 CNS; 93.5% with SNB-19 CNS; 92.1% with U251 CNS; 94.6% in the experiment on PC-3 prostate. In addition, the growth in the experiment with SK-MEL-5 melanoma is 107%; in the experiment on UACC-62 melanoma it was 83.8%; in the experiment on LOX IMVI melanoma it was 104%; with SK-MEL-28 melanoma it was 101%; in the experiment with SK-MEL-2 melanoma, 97%; with EKVX NSCLC, 102%. Further, the growth is 94.3% in the experiment on SN12C renal; 73.9% in the experiment with UO-31 renal; 97% with TK-10 renal; 92.3% in the experiment on ACHN renal; 86.9% in the experiment with CAKI-1 renal; 120% with A498 renal. The growth is 90.1% in the experiment on CCRF-CEM leukemia and 75.4% with MOLT-4 leukemia.

With `CNc1nnc2n(-c3ccccc3)c(=O)c3cnn(-c4ccccc4)c3n12`, the growth was 76.2% in the experiment with HCT-15 colon; 51.3% with HT29 colon; 73.1% in the experiment on SNB-75 CNS; 110% in the experiment with SNB-19 CNS; 71.4% in the experiment with U251 CNS; 62.7% with PC-3 prostate. Besides, the growth with SK-MEL-5 melanoma is 100%; in the experiment on UACC-62 melanoma, 95.4%; in the experiment with LOX IMVI melanoma, 82.6%; with SK-MEL-28 melanoma it was 103%; with SK-MEL-2 melanoma it was 82%; in the experiment with EKVX NSCLC, 90.4%. Further, the growth in the experiment with SN12C renal is 104%; in the experiment with UO-31 renal, 81.3%; with TK-10 renal, 79.9%; in the experiment on ACHN renal it was 88.8%; in the experiment with CAKI-1 renal it was 81%; in the experiment with A498 renal, 71.7%. Further, the growth with CCRF-CEM leukemia is 85.8%; with MOLT-4 leukemia, 72.2%.

`CCC(C)(C)C(=O)O[C@H]1C[C@@H](C)C=C2C=C[C@H](C)[C@H](CC[C@@H]3CC(SCCN)CC(=O)O3)[C@H]21` (stereo not given in full): the growth in the experiment on HCT-15 colon is 100%; in the experiment on HT29 colon it was 75%; in the experiment with SNB-75 CNS, 95.5%; in the experiment on SNB-19 CNS, 93%; in the experiment on U251 CNS, 87.5%; in the experiment with PC-3 prostate it was 44.3%. Moreover, the growth in the experiment with SK-MEL-5 melanoma was 89.4%; in the experiment with UACC-62 melanoma it was 84.3%; with LOX IMVI melanoma, 75.8%; with SK-MEL-28 melanoma it was 102%; with SK-MEL-2 melanoma, 91.1%; with EKVX NSCLC, 105%. In addition, the growth in the experiment with SN12C renal was 77%; in the experiment on UO-31 renal, 68.6%; in the experiment with TK-10 renal it was 92.1%; with ACHN renal it was 95.8%; in the experiment on CAKI-1 renal, 83.9%; in the experiment with A498 renal it was 90.3%. Further, the values for the growth with CCRF-CEM leukemia and in the experiment on MOLT-4 leukemia were 12.1% and 77.7%, respectively.

Regarding `CCCCCCCC[C@@H]1N[C@@H](C(=O)OC)Cc2c1[nH]c1ccccc21`, the growth was 94.2% with HCT-15 colon; 111% in the experiment with HT29 colon; 81.6% in the experiment with SNB-75 CNS; 96.6% in the experiment on SNB-19 CNS; 91.5% with U251 CNS; 94.6% in the experiment on PC-3 prostate. Further, the growth is 97.3% with SK-MEL-5 melanoma; 69.1% with UACC-62 melanoma; 93.1% in the experiment on LOX IMVI melanoma; 94.2% in the experiment on SK-MEL-28 melanoma; 109% in the experiment on SK-MEL-2 melanoma; 92% in the experiment on EKVX NSCLC. The growth in the experiment with SN12C renal is 97.4%; with UO-31 renal it was 73.9%; with TK-10 renal it was 101%; in the experiment on ACHN renal it was 94.6%; in the experiment on CAKI-1 renal, 78.8%; in the experiment on A498 renal it was 88.7%. Further, the growth in the experiment on CCRF-CEM leukemia is 92.3%; in the experiment with MOLT-4 leukemia, 93%.

`CC(C)C1=NOC(=O)C1=Cc1cn(-c2ccccc2)nc1-c1ccc(F)cc1`: the growth in the experiment with HCT-15 colon is 61.4%; with HT29 colon, 28.8%; in the experiment on SNB-75 CNS, 70.6%; with SNB-19 CNS it was 81.7%; with U251 CNS it was 51.3%; with PC-3 prostate, 38.5%. For the same compound, the growth was 78.9% in the experiment on SK-MEL-5 melanoma; 75.5% in the experiment on UACC-62 melanoma; 6.17% (active) in the experiment on LOX IMVI melanoma; 82.7% with SK-MEL-28 melanoma; 94.6% in the experiment with SK-MEL-2 melanoma; 97.2% in the experiment on EKVX NSCLC. In addition, the growth with SN12C renal is 62.8%; in the experiment with UO-31 renal it was 74.2%; in the experiment on TK-10 renal, 75.2%; in the experiment with ACHN renal it was 71.4%; with CAKI-1 renal, 62.2%; with A498 renal, 82.2%. In addition, the growth in the experiment with CCRF-CEM leukemia is 10.7%; with MOLT-4 leukemia, 17.8%.

In the case of `Fc1ccc(CNc2c3ccccc3nc3ccccc23)c(F)c1`, the growth is 28.7% in the experiment on HCT-15 colon; 21.8% with HT29 colon; 81.1% in the experiment on SNB-75 CNS; 41.5% with SNB-19 CNS; 44.1% in the experiment with U251 CNS; 68.9% in the experiment on PC-3 prostate. Further, the growth in the experiment with SK-MEL-5 melanoma was 69.4%; in the experiment with UACC-62 melanoma it was 59.1%; in the experiment on LOX IMVI melanoma it was 21.5%; in the experiment on SK-MEL-28 melanoma, 90.4%; in the experiment on SK-MEL-2 melanoma, 99.7%; in the experiment with EKVX NSCLC it was 45.5%. Also, the growth in the experiment with SN12C renal was 37.2%; with UO-31 renal, 30.3%; in the experiment on TK-10 renal, 61%; in the experiment with ACHN renal, 23.4%; in the experiment with CAKI-1 renal, 35.3%; in the experiment with A498 renal it was -4.38% (active). In addition, the growth is 53.9% in the experiment on CCRF-CEM leukemia and 23.8% in the experiment on MOLT-4 leukemia.

These data come from PubChem BioAssay (NCI).
